Assay outcomes: PubChem, several laboratories
sEH inhibitor: soluble epoxide hydrolase (human) inhibition | inhibition, % at 2 µM | recombinant human sEH enzymatic activity assay | AID 707 | 91,000 compounds, 0.34% hits | P34913; in the data active means inhibition above about 80%
CYP2C19 inh: human CYP2C19 inhibition | P33261 | CYP2C19 Supersomes, luciferin-H EGE luminescence, 30 min | inhibition, % at 5 µM | 96,000 compounds, 21% hits;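 active means CYP2C19 inhibition above a set limit at 5 µM in the primary screen, cut at about 50% in these data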
Target sequence (P33261 whole entry, looked up): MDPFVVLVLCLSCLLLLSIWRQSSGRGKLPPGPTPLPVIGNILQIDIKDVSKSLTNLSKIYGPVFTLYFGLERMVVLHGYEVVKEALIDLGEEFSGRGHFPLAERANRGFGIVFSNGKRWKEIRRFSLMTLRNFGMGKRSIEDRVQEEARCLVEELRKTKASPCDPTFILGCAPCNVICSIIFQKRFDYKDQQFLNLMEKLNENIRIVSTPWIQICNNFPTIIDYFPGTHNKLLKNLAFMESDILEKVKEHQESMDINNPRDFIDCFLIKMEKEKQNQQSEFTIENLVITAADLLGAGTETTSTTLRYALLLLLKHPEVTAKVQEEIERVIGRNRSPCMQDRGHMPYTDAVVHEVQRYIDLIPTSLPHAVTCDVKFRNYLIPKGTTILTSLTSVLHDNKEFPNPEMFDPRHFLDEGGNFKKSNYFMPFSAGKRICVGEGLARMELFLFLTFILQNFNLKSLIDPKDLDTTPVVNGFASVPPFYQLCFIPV
CYP2C9 activ: increases human cytochrome P450 2C9 activity; recombinant CYP2C9, luciferin-H conversion, luminescence; stronger effect = higher value; factor 1 = untreated enzyme, 0 = blocked; activation factor at 5 µM; 96,000 compounds, 1.4% hits; AID 1024;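 active means activation factor of 2 or more for CYP2C9 at a 5 µM dose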
CYP2C9 inhib: blocks human cytochrome P450 2C9; CYP2C9 Supersomes, luciferin-H conversion, luminescence; inhibition, % at 5 µM; 96,000 compounds, 20% hits; AID 777;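 active means blocking of liver enzyme CYP2C9 beyond about 50% at 5 µM, limit read from the data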
sEH act: activators of human soluble epoxide hydrolase; activation, % at 2 µM; 91,000 compounds, 0.04% hits; purified human sEH enzymatic activity, activator screen; P34913; in the data active means activation above about 37%
CYP2C19 act: activators of human cytochrome P450 2C19. recombinant CYP2C19, luciferin-H EGE luminescence; stronger effect = higher value; 0 = fully inhibited enzyme, 1 = untreated enzyme. activation factor at 5 µM. 96,000 tested, under 10 active. AID 1025;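 active means activation factor of at least 2 at 5 µM in the primary screen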
Each line names hits and unclear results; the compound was inactive in the other large screens. A selection: hits, their analogues and other compounds. The true share with any hit is near 27%.

O=C(CN(c1ccccc1F)S(=O)(=O)c1ccccc1)NC1CCCCCC1	CYP2C9 inhib 52.0
O=C(Nc1cccnc1)Nc1ccccc1Cl	none
N#CCCN(Cc1cccnc1)C(=O)Nc1cccc(Cl)c1	CYP2C19 inh 94.1
Cc1occc1-c1nnc(SCC(=O)Nc2nc(-c3ccccc3)cs2)o1	none
COc1cc(OC)nc(NC(=O)COC(=O)C2CCCCC2)n1	none
Fc1ccccc1/C=N/n1cnnc1	none
N#Cc1c(C(F)(F)F)cc(-c2ccccc2)nc1SCC(=O)Nc1sc2c(c1C#N)CCC2	CYP2C9 inhib 71
O=C(N/C(=N\O)c1ccccc1)Nc1ccc(Cl)cc1	CYP2C19 inh 64.0, CYP2C9 inhib 56.4
O=C(CSc1nc2c([nH]c3ccccc32)c(=O)n1-c1ccccc1)N1CCOCC1	none (no result: sEH inhibitor, sEH act)
CC(C)=C1C2C=CC1C(C(=O)Nc1cccc(C)c1)C2C(=O)O (stereo not drawn)	none (no result: sEH inhibitor, sEH act)
C=CCc1cccc(/C=N/c2ncccc2O)c1O	none
CCC(=O)N1CCc2cc(S(=O)(=O)NCCCN(CC)Cc3ccccc3)ccc21	none
CSc1cccc(NC(=O)C2CCCN(S(=O)(=O)c3ccc(F)cc3)C2)c1 (stereo not drawn)	none
Cc1ccccc1/C(N)=N/OC(=O)/C=C/c1ccccc1	none
O=C(c1ccc2c(=O)n(C3CCCC3)c(=S)[nH]c2c1)N1CCc2ccccc21	none
O=C1CSC(c2cn(-c3ccccc3)nc2-c2cc3ccccc3oc2=O)N1Cc1ccccc1 (stereo not drawn)	none
Cc1ccc(C(=O)Nc2ccc(OCc3ccccc3)cc2)cc1[N+](=O)[O-]	none
Cc1ccc(NC(=O)C2CCN(C(=O)NC3CCCCC3)CC2)cc1	none (no result: CYP2C19 inh, CYP2C9 activ, CYP2C9 inhib, CYP2C19 act)
Cc1ccc(-c2c3c(nc4sc(C(N)=O)c(N)c24)CCC3)cc1	none
CCOc1ccc(S(=O)(=O)Nc2ccc(Cl)cn2)c(C)c1C	none
CCC(C)c1c(O)nc(SCC(=O)c2ccccc2)[nH]c1=O (stereo not drawn)	CYP2C9 inhib 54
COc1cc(NC(=O)c2ccc(COCC(F)(F)F)cc2)cc(OC)c1OC	none
Nc1nc(SCC(=O)OCc2ccccc2)[nH]c(=O)c1NC(=O)c1ccco1	none (no result: sEH inhibitor, sEH act)
COc1ccccc1NCC(O)Cn1c2ccccc2c2ccccc21 (stereo not drawn)	CYP2C19 inh 68.6, CYP2C9 inhib 76.8
O=C(Nc1nc2ccccc2[nH]1)C1CC(=O)N(c2ccc3c(c2)OCCO3)C1 (stereo not drawn)	CYP2C19 inh 59, CYP2C9 inhib 62
Cc1ccc(CNC(=O)CC2C(=O)Nc3c2c(=O)n(C)c(=O)n3Cc2ccccc2)cc1 (stereo not drawn)	none
NC(=O)CCn1c(=O)oc2ccccc21	none
CCCCOC(=O)C1C2C=C[C@]3(CN(CCCOC)C(=O)[C@H]13)O2 (stereo partly drawn)	none
CCC(CC)C(=O)NCCc1cc2cc(C)c(C)cc2[nH]c1=O	CYP2C9 inhib 63 (no result: sEH inhibitor, sEH act)
CC1=C(C(=O)Nc2ccccc2)C(c2ccncc2)C(C#N)=C(SCC(=O)NC2CC2)N1 (stereo not drawn)	CYP2C19 inh 85.3, CYP2C9 inhib 77.2 (no result: sEH inhibitor, sEH act)
O=C(NCc1ccco1)C(NS(=O)(=O)c1cccc2nsnc12)c1ccccc1 (stereo not drawn)	none (no result: sEH inhibitor, sEH act)
Cn1c2c(c(=O)[nH]c1=O)C(NC(=O)c1ccco1)(C(F)(F)F)C(=O)N2 (stereo not drawn)	none
CC(C)(C)n1nc2c(c1NC(=O)COc1ccc3ccccc3c1)CS(=O)(=O)C2	none
COc1ccc(C)cc1NC(=O)CN1CCN(CC(=O)Nc2ccccc2F)CC1	CYP2C19 inh 60.7
CCOC(=O)c1cnc2ccc(Br)cc2c1NCCO	none
CC(NC(=O)c1cccnc1)c1ccc2c(c1)OCO2 (stereo not drawn)	none
COC(=O)/C(C#N)=C1/SC=C(C)N1c1ccccc1	none
CCc1ccc2oc(-c3cc(N)ccc3Cl)nc2c1	CYP2C19 inh 53.0 (no result: sEH inhibitor, sEH act)
CCCn1cnc2cc(NCc3ccccn3)ccc21	none
COC(=O)c1ccccc1NC(=O)C1CCN(C(=O)c2ccc(OC)cc2)CC1	CYP2C19 inh 50.2
c1ccc(-n2nnnc2NCCc2c[nH]c3ccccc23)cc1	CYP2C19 inh 97.5, CYP2C9 inhib 81.4
CCC(=O)c1ccc(N2CCN(C(=O)Cc3ccccc3)CC2)c(F)c1	CYP2C19 inh 78, CYP2C9 inhib 95
O=C(NC1CCCC1)C(c1c[nH]c2ccccc12)N(C(=O)Cn1nnc(-c2ccc(Cl)cc2)n1)c1ccccc1 (stereo not drawn)	CYP2C9 inhib 67.2
O=C(CN1CCC2(CC1)OCCO2)c1ccc2cc[nH]c2c1	CYP2C19 inh 86 (no result: sEH inhibitor, sEH act)
CC(C)(C)OC(=O)NCCc1nnc(SCC(N)=O)o1	none
Cc1c(C)c2ccc(OC3CCCCC3=O)cc2oc1=O (stereo not drawn)	none (no result: sEH inhibitor, sEH act)
CCn1c(CNc2cccc(Cl)c2)nnc1SCC(=O)OC1CCCCC1	CYP2C19 inh 74, CYP2C9 inhib 74
O=C(O)COc1ccc(/C=N/NC(=O)C2CCCN2S(=O)(=O)c2ccc(Cl)cc2)cc1 (stereo not drawn)	none
COc1ccc(C)cc1S(=O)(=O)N1CCN(Cc2ccccc2)CC1	CYP2C19 inh 96, CYP2C9 inhib 90
CCOC(=O)NC(NCC(O)c1ccccc1)(C(F)(F)F)C(F)(F)F (stereo not drawn)	CYP2C19 inh 65.0
COCCn1c(=O)c2cc3c(=O)n(CCOC)c(=O)c3cc2c1=O	none
O=C(COc1ccc(CO)cc1)Nc1ccc(F)cc1	CYP2C19 inh 52
COc1cc(C(=O)Oc2ccccc2/C=N/NC(=O)c2ccc(Cl)cc2Cl)cc(OC)c1OC	CYP2C9 inhib 97
CC(Nc1n[nH]c(=S)[nH]c1=O)C(=O)OCc1ccccc1 (stereo not drawn)	CYP2C9 inhib 89.8 (no result: sEH inhibitor, sEH act)
CCN(CC)S(=O)(=O)c1c(Br)cc(C)cc1Br	CYP2C9 activ 2.5
O=C(NCc1ccc(F)cc1)C1CCC(=O)N1CCc1ccccc1 (stereo not drawn)	none
CCCCCNC(=O)CCc1ccccc1	none (no result: CYP2C19 inh, CYP2C9 activ, CYP2C9 inhib, CYP2C19 act)
S=C1N(c2ccccc2)C(c2ccc(Cl)cc2)N2CCCN12 (stereo not drawn)	CYP2C19 inh 62.6
CCc1ccc(N2CCCn3c2nc2c3c(=O)n(CCN3CCOCC3)c(=O)n2C)cc1	none (no result: sEH inhibitor, sEH act)
COCCNC(=O)CC(c1ccccc1)c1ccccc1	CYP2C19 inh 52.0
Cc1nc(CS(=O)(=O)c2ccc(Cl)cc2)cc(Sc2ccc(Cl)cc2)n1	CYP2C9 inhib 88.3
COc1ccc2c(c1)C(=O)N(c1ccccc1OC)C(=O)C2(C)C	CYP2C19 inh 83.9, CYP2C9 inhib 62.9
O=S(=O)(c1cnc[nH]1)N1CCN(c2ccccc2)CC1	CYP2C19 inh 64.3 (no result: sEH inhibitor, sEH act)
COc1ccc(S(=O)(=O)N2CCC(C(=O)NCC3CCCO3)CC2)cc1 (stereo not drawn)	none
CC(C)OC(=O)c1nnn(-c2nonc2N)c1CSc1ccccn1	CYP2C19 inh 74.4, CYP2C9 inhib 57.1
COc1cc(C2CC(=O)N3CN(Cc4ccco4)CSC3=C2C#N)ccc1OCc1ccccc1 (stereo not drawn)	CYP2C9 inhib 83.0
O=C(COc1ccc(S(=O)(=O)NC2CCCCC2)cc1)N1CCN(c2cccc(Cl)c2)CC1	none
